Assay results reported in PubChem BioAssay AID1159580 (chemical genetic matrix, 2015).
Several values for one entry are separate records, joined by “and”; a condition that tells them apart may be missing. Equal entries are not always repeated. In all, about 5,500 compounds went through this assay and about 2,000 (36%) were called active. Not shown: some 18% with an inconclusive outcome. Cut-off read from the data, not from the text of the source: active = normalized growth mostly below about 0.91 (no sharp cut-off); inconclusive = no clear call, values can overlap the other calls; inactive = mostly above about 0.92. The list shows a part of the results.

Assay: chemical genetic growth profiling, strain panel (AID 1159580);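 note: tested at 20 µM; growth read once vehicle control cultures reached saturation at 30 °C; 1 = growth at the plate median or of vehicle wells; lower values mean less growth of the strain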
Details: growth OD

Measured: normalized growth

COc1ccc2[nH]cc(CCN)c2c1
inactive: S. cerevisiae deletion strains, locus YJR043C, strain POL32, active compounds read low 1.02 | S. cerevisiae deletion strains, locus YJR075W, strain HOC1, active compounds read low 0.995 and 0.984 | S. cerevisiae deletion strains, locus YKL009W, strain mrt4, active compounds read low 0.94 | S. cerevisiae deletion strains, locus YKL068W, active compounds read low 0.986 | S. cerevisiae deletion strains, locus YKL085W, strain MDH1 (second series), active compounds read low 0.991 | S. cerevisiae deletion strains, locus YKL085W, strain MDH1, active compounds read low 0.991 | S. cerevisiae deletion strains, locus YKL160W, strain elf1, active compounds read low 1 | S. cerevisiae deletion strains, locus YKL190W, strain CNB1, active compounds read low 0.996 | S. cerevisiae deletion strains, locus YKR001C, strain vps1, active compounds read low 0.987 | S. cerevisiae deletion strains, locus YKR026C, strain gcn3, active compounds read low 0.988 | S. cerevisiae deletion strains, locus YKR091W, strain srl3, active compounds read low 0.996 | S. cerevisiae deletion strains, locus YLL001W, strain dnm1, active compounds read low 1 | S. cerevisiae deletion strains, locus YLL026W, active compounds read low 0.997 | S. cerevisiae deletion strains, locus YLL041C, strain sdh2, active compounds read low 0.991 | S. cerevisiae deletion strains, locus YLR027C, strain aat2, active compounds read low 1 | S. cerevisiae deletion strains, locus YLR039C, strain RIC1, active compounds read low 1.03 | S. cerevisiae deletion strains, locus YLR058C, strain SHM2, active compounds read low 0.97 | S. cerevisiae deletion strains, locus YLR102C, strain apc9, active compounds read low 0.982 | S. cerevisiae deletion strains, locus YLR221C, strain rsa3, active compounds read low 0.969 | S. cerevisiae deletion strains, locus YLR258W, strain gsy2, active compounds read low 0.997 | S. cerevisiae deletion strains, locus YLR262C, strain YPT6 (second series), active compounds read low 0.999 | S. cerevisiae deletion strains, locus YLR262C, strain YPT6, active compounds read low 0.989 | S. cerevisiae deletion strains, locus YLR268W, strain sec22, active compounds read low 1.06 | S. cerevisiae deletion strains, locus YLR320W, strain mms22, active compounds read low 0.965 | S. cerevisiae deletion strains, locus YLR330W, strain CHS5, active compounds read low 0.995 | S. cerevisiae deletion strains, locus YLR342W, strain FKS1 (second series), active compounds read low 0.991 | S. cerevisiae deletion strains, locus YLR342W, strain FKS1, active compounds read low 1.01 | S. cerevisiae deletion strains, locus YLR357W, strain rsc2, active compounds read low 0.991 | S. cerevisiae deletion strains, locus YLR370C, strain arc18, active compounds read low 0.994 | S. cerevisiae deletion strains, locus YLR371W, strain rom2, active compounds read low 0.974 | S. cerevisiae deletion strains, locus YLR384C, strain iki3, active compounds read low 0.999 | S. cerevisiae deletion strains, locus YLR418C, strain cdc73, active compounds read low 0.978 | S. cerevisiae deletion strains, locus YML016C, strain PPZ1, active compounds read low 0.984 | S. cerevisiae deletion strains, locus YML032C, strain rad52, active compounds read low 1 | S. cerevisiae deletion strains, locus YML120C, strain ndi1, active compounds read low 1.01 | S. cerevisiae deletion strains, locus YML124C, strain tub3, active compounds read low 0.984 | S. cerevisiae deletion strains, locus YMR058W, strain fet3, active compounds read low 0.988 | S. cerevisiae deletion strains, locus YMR078C, strain ctf18, active compounds read low 0.99 | S. cerevisiae deletion strains, locus YMR125W, strain sto1, active compounds read low 0.992 | S. cerevisiae deletion strains, locus YMR129W, active compounds read low 0.981 | S. cerevisiae deletion strains, locus YMR205C, strain PFK2, active compounds read low 1.02 | S. cerevisiae deletion strains, locus YMR223W, strain ubp8, active compounds read low 0.957 | S. cerevisiae deletion strains, locus YMR231W, strain pep5, active compounds read low 0.994 | S. cerevisiae deletion strains, locus YMR263W, strain SAP30, active compounds read low 0.981 and 0.985 | S. cerevisiae deletion strains, locus YMR307W, strain GAS1, active compounds read low 0.947 | S. cerevisiae deletion strains, locus YNL067W, strain RPL9B, active compounds read low 1.01 | S. cerevisiae deletion strains, locus YNL071W, strain lat1, active compounds read low 1.01 | S. cerevisiae deletion strains, locus YNL128W, strain TEP1, active compounds read low 0.975 | S. cerevisiae deletion strains, locus YNL153C, strain GIM3, active compounds read low 1 | S. cerevisiae deletion strains, locus YNL175C, strain NOP13, active compounds read low 1 | S. cerevisiae deletion strains, locus YNL197C, strain WHI3, active compounds read low 0.99 | S. cerevisiae deletion strains, locus YNL209W, strain ssb2, active compounds read low 1.01 | S. cerevisiae deletion strains, locus YNL224C, strain SQS1, active compounds read low 0.982 | S. cerevisiae deletion strains, locus YNL233W, strain BNI4, active compounds read low 1 | S. cerevisiae deletion strains, locus YNL248C, strain rpa49, active compounds read low 0.972 | S. cerevisiae deletion strains, locus YNL250W, strain rad50, active compounds read low 0.963 | S. cerevisiae deletion strains, locus YNL271C, strain bni1, active compounds read low 0.996 | S. cerevisiae deletion strains, locus YNL298W, strain CLA4, active compounds read low 0.971 | S. cerevisiae deletion strains, locus YNL307C, strain MCK1, active compounds read low 0.989 | S. cerevisiae deletion strains, locus YNL322C, strain KRE1 (second series), active compounds read low 1 | S. cerevisiae deletion strains, locus YNL322C, strain KRE1, active compounds read low 0.991 and 0.992 | S. cerevisiae deletion strains, locus YNR049C, strain mso1, active compounds read low 0.984 | S. cerevisiae deletion strains, locus YNR052C, strain pop2, active compounds read low 0.976 | S. cerevisiae deletion strains, locus YOL006C, strain TOP1, active compounds read low 1.03 | S. cerevisiae deletion strains, locus YOL012C, strain htz1 0.627 | S. cerevisiae deletion strains, locus YOL147C, strain pex11, active compounds read low 0.987 | S. cerevisiae deletion strains, locus YOR001W, strain rrp6, active compounds read low 0.931 | S. cerevisiae deletion strains, locus YOR061W, strain CKA2, active compounds read low 0.965 | S. cerevisiae deletion strains, locus YOR069W, strain VPS5, active compounds read low 0.983 | S. cerevisiae deletion strains, locus YOR070C, strain gyp1, active compounds read low 0.979 | S. cerevisiae deletion strains, locus YOR080W, strain dia2, active compounds read low 0.991 | S. cerevisiae deletion strains, locus YOR083W, strain WHI5 (second series), active compounds read low 0.99 | S. cerevisiae deletion strains, locus YOR083W, strain WHI5, active compounds read low 1.02 | S. cerevisiae deletion strains, locus YOR106W, strain vam3, active compounds read low 1.02 | S. cerevisiae deletion strains, locus YOR136W, strain idh2, active compounds read low 0.998 | S. cerevisiae deletion strains, locus YOR144C, strain elg1, active compounds read low 0.985 | S. cerevisiae deletion strains, locus YOR184W, strain ser1, active compounds read low 1.01 | S. cerevisiae deletion strains, locus YOR265W, strain rbl2, active compounds read low 0.991 | S. cerevisiae deletion strains, locus YOR270C, strain vph1, active compounds read low 0.957 | S. cerevisiae deletion strains, locus YOR290C, strain snf2, active compounds read low 1.01 | S. cerevisiae deletion strains, locus YOR316C, strain cot1, active compounds read low 0.994 | S. cerevisiae deletion strains, locus YPL051W, strain arl3, active compounds read low 1.01 | S. cerevisiae deletion strains, locus YPL055C, strain LGE1, active compounds read low 0.977 | S. cerevisiae deletion strains, locus YPL078C, strain atp4, active compounds read low 1.02 | S. cerevisiae deletion strains, locus YPL106C, strain sse1, active compounds read low 1.01 | S. cerevisiae deletion strains, locus YPL240C, strain hsp82, active compounds read low 0.995 | S. cerevisiae deletion strains, locus YPL241C, strain CIN2, active compounds read low 0.994 and 1.01 | S. cerevisiae deletion strains, locus YPR119W, strain clb2, active compounds read low 0.989 | S. cerevisiae deletion strains, locus YPR141C, strain kar3, active compounds read low 0.976 | S. cerevisiae deletion strains, locus YPR163C, strain tif3, active compounds read low 0.995 | S. cerevisiae deletion strains, locus YPR167C, strain met16, active compounds read low 0.989 | S. cerevisiae deletion strains, strain wtn01, active compounds read low 1.02 | S. cerevisiae strains, strain wild type, active compounds read low 0.984
